In all, about 69,000 compounds went through this assay and about 420 (0.61%) showed an effect of 50% or more. The full list was thinned out, with strong results kept by preference.

This test addresses T1, Histidine--tRNA ligase (Leishmania infantum) (UniProt A4I591).
T1 sequence (whole entry): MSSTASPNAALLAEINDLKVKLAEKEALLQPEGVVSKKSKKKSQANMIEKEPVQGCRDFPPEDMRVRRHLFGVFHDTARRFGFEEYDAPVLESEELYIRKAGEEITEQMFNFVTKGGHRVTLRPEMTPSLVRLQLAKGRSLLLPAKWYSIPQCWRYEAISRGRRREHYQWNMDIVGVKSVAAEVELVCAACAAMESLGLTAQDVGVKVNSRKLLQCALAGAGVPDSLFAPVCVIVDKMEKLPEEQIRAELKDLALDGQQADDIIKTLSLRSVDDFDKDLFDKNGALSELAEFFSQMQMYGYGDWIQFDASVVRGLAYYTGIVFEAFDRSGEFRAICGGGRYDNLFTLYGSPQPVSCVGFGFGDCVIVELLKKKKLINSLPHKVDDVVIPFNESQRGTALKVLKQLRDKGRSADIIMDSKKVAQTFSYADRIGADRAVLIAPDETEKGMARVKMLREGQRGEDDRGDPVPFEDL
Nature of the test: Leishmania infantum Histidine tRNA synthetase (LdHisRS). It counts as functional. Details: scale not given: in the data most compounds retested in dose-response had high values. As to conditions: 30 µM.
For the compound `Nc1cccnc1N1CCC(O)CC1`, the Percent Effect turned out to be 12.5%.
Next, `O=C(Nc1ccc(=O)n(Cc2ccccc2Cl)c1)C1CC1`: 114%; `Cc1cc(C)n(C2CN(CC(=O)N(C)Cc3ccsc3)C2)n1`: 43.8%.
Next, `CCNC(=O)N1CC[C@H]2CC(=O)N(CC(N)=O)CC[C@H]2C1`: 11.1%.
With `CC(C)Oc1cccc(CN(C)C(=O)Nc2cccn(C)c2=O)c1` the figure was 13.9%; with `COC[C@]12COC[C@H]1CN(Cc1ccc3c(c1)OCO3)C2`, 1.98%.
Regarding `C1CC(CN2C[C@@H]3C[C@@H](c4nnc(C5CC5)o4)O[C@@H]3C2)CCO1`, the Percent Effect was 11.1%.
With `COCCN(C)C(=O)Cn1cccc(OC)c1=O` the figure was 105%; with `CNc1nc(C(=O)N2C[C@H]3CC[C@@H]2CN(C2CCOCC2)C3)cs1`, 4.17%; with `CCn1nnc2c1C(COC)CN(Cc1cccs1)C2` (stereo not drawn), 13.5%.
With `CN1CCN(Cc2nnc(C3CCN(CC4CC4)CC3)n2C)CC1`, the Percent Effect was determined as 21.1%.
For `Cc1ccc(CN2C[C@@H](OCc3csc(C)n3)[C@H]3COC[C@H]32)s1`, the Percent Effect was 21%.
With `CCCN(C(=O)c1ccncc1)c1nc2c(s1)CCc1c-2cnn1C` the figure was 82.3%; with `CN1CCN(C(=O)c2cc(-c3ccco3)cs2)CC1`, 30%.
Take `Cc1csc([C@@H]2C[C@@H]3CCN(C(=O)c4cc(C)on4)C[C@H]3O2)n1`: the Percent Effect was determined as 18.4%.
Next, `FC1(F)CCN(Cc2cccnc2)CC12CCN(c1ccccn1)C2` (stereo not drawn): 19.6%; `c1cnc(N2CCO[C@H]3[C@H](OCC4CC4)CC[C@@H]32)nc1`: 8.11%.
With `CCCOc1ccc(C(=O)N2CC[C@H]3CC[C@@H](C2)N3)cc1Cl` the figure was 9.17%; with `CNc1nc2c(s1)C(c1ccccc1F)CC(=O)N2` (stereo not drawn), 70%; with `Cc1ccncc1NC(=O)C1CSc2ncc(C)c(=O)n2C1` (stereo not drawn), 15.4%.
Next, `CS(=O)(=O)CCC(=O)N1C[C@@H]2CC[C@H](C1)N(Cc1ccccn1)C2=O`: 18%.
Regarding `c1cncc(NCCNC2CSCCSC2)c1`, the Percent Effect stood at 74.3%.
For `Cc1cccc(C(=O)N2C[C@@H]3CCN(c4cccnc4)C[C@@H]3C2)c1`, the Percent Effect was 6.57%.
Next, `CC(C)NC(=O)[C@]12COC[C@H]1CN(Cc1cnn(C)c1)C2`: 12.5%; `CC(CCc1ccccc1F)C(=O)NS(=O)(=O)N(C)C(C)C` (stereo not drawn): 19.5%; `CC(=O)N1[C@H](CN(C)C)C[C@@H]2CN(c3ncc(F)cn3)CC[C@@H]21`: 14.5%.
Next, `Cn1cc(NC(=O)N2CCC(NS(C)(=O)=O)CC2)ccc1=O`: 91.5%.
Next, `O=C(NC1CC1)[C@@H]1C[C@@H]2CCN(Cc3ccccc3)C[C@@H]2O1`: -7%.
Regarding `COC(=O)CN1N=C(C(=O)N2CCCC2)S(=O)(=O)c2ccccc21`, the Percent Effect came out at 12.2%.
With `CC(=O)c1ccc(C(=O)N2C[C@@H]3CC[C@H](C2)N(Cc2ccccc2)C3)s1` the figure was 30.1%.
For `CNC(=O)[C@@H]1[C@@H](c2ccccc2)CN2CCN(Cc3cccs3)C[C@H]12`, the Percent Effect stood at 6.12%.
For `CCCn1cc(NC(=O)c2ccc(S(C)(=O)=O)cc2)ccc1=O`, the Percent Effect was 94.6%.
Next, `CCn1nnc2c1C(COCC(=O)N(C)C)CN(Cc1ccoc1)C2` (stereo not drawn): 5.66%.
Next, `CCc1ccccc1OCCN(C)C(=O)CN1CCCC1`: 22.2%.
With `CN1CCCC[C@@H]2[C@H]1[C@@H](c1ccccc1)CCN2C(=O)c1cnccn1` the figure was 25%; with `CCSCCC(C)NC(=O)Nc1cccn(C)c1=O` (stereo not drawn), 29.5%; with `COc1ccccc1C(=O)N1CCOC2(CCCN(C(C)=O)C2)C1` (stereo not drawn), 8%.
For the compound `c1cc(CN2CCCCC2)cc(NCc2cc[nH]n2)c1`, the Percent Effect was found to be 15.8%.
Consider `Cc1cccc(CN2C[C@H]3OC(=O)N(CCCN4CCOCC4)[C@H]3C2)n1`, for which the Percent Effect was determined as 22.3%.
Take `O=c1[nH]nc(CNc2cncc(Br)c2)[nH]1`: the Percent Effect was determined as 11.1%.
Next, `Cc1ncc2c(n1)CN(CC1CCCCO1)CC2` (stereo not drawn): 25.7%.
Next, `CSCC(C)NS(=O)(=O)c1ccc(C)c(N(C)C)c1` (stereo not drawn): 19.3%.
Next, `CNc1[nH]nc(N)c1NC(=O)c1ccccc1`: 87.5%.
Regarding `CC(C)CCN1N=C(C(=O)N2CCCCCC2)S(=O)(=O)c2ccccc21`, the Percent Effect is 10.2%.
For the compound `Cc1nc(CN)cc(N2CCC(O)(c3ccc(Cl)cc3)CC2)n1`, the Percent Effect is 7.04%.
Next, `Cn1ccc(CN2CCC(CC(=O)NC3CCCC3)CC2)cc1=O`: -8.33%; `Cc1cccc2c1nc(COCC(=O)O)n2-c1cnc(N)cn1`: 68.3%; `Cc1nc(C(=O)N2C[C@@H]3CN(S(C)(=O)=O)CCO[C@@H]3C2)cs1`: 8.77%.
Next, `CN1C(=O)[C@H]2CC[C@@H]1CN(C(=O)Nc1ccccc1C(F)(F)F)C2`: 7.84%; `CC1CCN(Cc2ccccc2CNC(=O)C2CNC(=O)N2)CC1` (stereo not drawn): 5.18%; `NC(=O)C1CCN(C(=O)Cc2cnc(-c3c(Cl)cccc3Cl)s2)CC1`: 12.1%.
On to `O=C(CC1CCCC1)Nc1ccc(-n2cc(Br)cn2)nc1`, for which the Percent Effect came to 10.5%.
Next, `COC[C@]12COC[C@H]1CN(S(=O)(=O)c1cccnc1)C2`: 14%.

Values taken from ChEMBL document CHEMBL3988442, “University of Dundee, Small-Polar-MMV Screening Library” (2021).
